Compounds without any hit were thinned out: in the full panel of roughly 83,000, 20% have a hit.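 For each line, cells grew in 96-well plates with the test compound present at a single concentration for 48 hours.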 Calls of active or inactive are those of the source. Rule for the calls: active = growth percent below 10; inactive = the rest.
How the values were obtained:
Experiment in all cases: NCI-60 one-dose screen, 48 h (100 = growth as untreated, 0 = no growth, -100 = all killed)
Details in all cases: 10 µM unless noted
NCI-H23 lung = test system: NCI-H23 lung
NCI-H226 lung = test system: NCI-H226 lung
NCI-H322M lung = test system: NCI-H322M lung
HOP-62 NSCLC = test system: HOP-62 NSCLC
NCI-H460 lung = test system: NCI-H460 lung
HOP-92 NSCLC = test system: HOP-92 NSCLC
NCI-H522 lung = test system: NCI-H522 lung
A549/ATCC NSCLC = test system: A549/ATCC NSCLC
786-0 renal = test system: 786-0 renal
COLO 205 colon = test system: COLO 205 colon
DU-145 prostate = test system: DU-145 prostate
K-562 leukemia = test system: K-562 leukemia
MALME-3M melanoma = test system: MALME-3M melanoma
MDA-MB-231 breast = test system: MDA-MB-231 breast
RXF 393 renal = test system: RXF 393 renal
SF-268 CNS = test system: SF-268 CNS
SF-295 CNS = test system: SF-295 CNS
SF-539 CNS = test system: SF-539 CNS
UACC-257 melanoma = test system: UACC-257 melanoma
M14 melanoma = test system: M14 melanoma

Measured: growth

CSc1nc(NCc2ccccc2)c(C#N)c(-c2cccc([N+](=O)[O-])c2)n1
inactive: NCI-H23 lung 93.7% | NCI-H226 lung 94.5% | NCI-H322M lung 95.7% | HOP-62 NSCLC 89.2% | NCI-H460 lung 97% | HOP-92 NSCLC 77.7% | NCI-H522 lung 85.4% | A549/ATCC NSCLC 88.4% | 786-0 renal 96.6% | COLO 205 colon 110% | DU-145 prostate 103% | K-562 leukemia 90.7% | MALME-3M melanoma 113% | MDA-MB-231 breast 82.7% | RXF 393 renal 102% | SF-268 CNS 94.3% | SF-295 CNS 98.9% | SF-539 CNS 104% | UACC-257 melanoma 109% | M14 melanoma 98%

O=c1cc(CSc2nnc(-c3ccc(F)cc3)o2)c2ccc3ccccc3c2o1
inactive: NCI-H23 lung 84.3% | NCI-H226 lung 81.1% | NCI-H322M lung 100% | HOP-62 NSCLC 75.4% | NCI-H460 lung 101% | HOP-92 NSCLC 92.2% | NCI-H522 lung 83.8% | A549/ATCC NSCLC 85.5% | 786-0 renal 104% | COLO 205 colon 117% | DU-145 prostate 107% | K-562 leukemia 93.9% | MALME-3M melanoma 107% | MDA-MB-231 breast 87.2% | RXF 393 renal 107% | SF-268 CNS 96.4% | SF-295 CNS 89.5% | SF-539 CNS 98.1% | UACC-257 melanoma 103% | M14 melanoma 103%

O=C1c2ccccc2C(=O)c2c(N=Nc3[nH]c(=S)[nH]c3O)cccc21
inactive: NCI-H23 lung 41.7% | NCI-H226 lung 28.3% | NCI-H322M lung 40.1% | HOP-62 NSCLC 25% | HOP-92 NSCLC 19.8% | A549/ATCC NSCLC 24.3% | 786-0 renal 22.6% | COLO 205 colon 19% | DU-145 prostate 16.3% | MALME-3M melanoma 45.4% | MDA-MB-231 breast 40.3% | SF-268 CNS 32.1% | UACC-257 melanoma 56.9%
active: NCI-H460 lung 7.32% | NCI-H522 lung -6.34% | K-562 leukemia 9.57% | RXF 393 renal -22.4% | SF-295 CNS 7.45% | SF-539 CNS -32.3% | M14 melanoma -15.8%

CCCn1c(=O)[nH]c(N)c([C@H]2c3ccccc3Oc3[nH]c(=O)n(CCC)c(=O)c32)c1=O
inactive: NCI-H23 lung 86.2% | NCI-H226 lung 102% | NCI-H322M lung 85.4% | HOP-62 NSCLC 90.8% | NCI-H460 lung 111% | HOP-92 NSCLC 102% | NCI-H522 lung 20.7% | A549/ATCC NSCLC 84.8% | 786-0 renal 82.7% | COLO 205 colon 86.4% | DU-145 prostate 75.1% | K-562 leukemia 52.6% | MALME-3M melanoma 78.4% | MDA-MB-231 breast 81.8% | RXF 393 renal 98.2% | SF-268 CNS 94.4% | SF-295 CNS 88.1% | SF-539 CNS 100% | UACC-257 melanoma 76.3% | M14 melanoma 83.8%

O=C1c2cc3c(cc2-c2c1c1ccc(Cl)cc1c(=O)n2CCCN1CCOCC1)OCO3
inactive: NCI-H23 lung 47.9% | NCI-H226 lung 24.9% | NCI-H322M lung 89.6% | HOP-62 NSCLC 26.2% | NCI-H460 lung 18.1% | HOP-92 NSCLC 80.4% | NCI-H522 lung 53.5% | A549/ATCC NSCLC 48.7% | 786-0 renal 34.2% | COLO 205 colon 54.8% | DU-145 prostate 26.9% | K-562 leukemia 44.5% | MALME-3M melanoma 85.2% | MDA-MB-231 breast 111% | RXF 393 renal 92.7% | SF-268 CNS 43.6% | SF-295 CNS 27.9% | SF-539 CNS 22.7% | UACC-257 melanoma 91.8% | M14 melanoma 25.3%

CN1CCN(CCCOc2cccc3nc(Nc4ccc(Cl)c(F)c4)ccc23)CC1
active: COLO 205 colon -54.7% | K-562 leukemia -48.6% | MALME-3M melanoma 1.94% | MDA-MB-231 breast -57.6% | UACC-257 melanoma -31% | M14 melanoma -27.7%
inactive: NCI-H23 lung 63.3% | NCI-H226 lung 58.1% | NCI-H322M lung 33.6% | HOP-62 NSCLC 61% | NCI-H460 lung 13.2% | HOP-92 NSCLC 30.8% | NCI-H522 lung 29.8% | A549/ATCC NSCLC 40.1% | 786-0 renal 64.1% | DU-145 prostate 38.8% | RXF 393 renal 54% | SF-268 CNS 44.3% | SF-295 CNS 46% | SF-539 CNS 16.9%

CC[C@@H](C(=O)[C@@H](C)[C@@H](O)[C@H](C)[C@@H]1O[C@@H]([C@@H](CC)C(=O)O)CC[C@@H]1C)[C@H]1OC2(C=C[C@@H](O)[C@]3(CC[C@@](C)([C@H]4CC[C@](O)(CC)[C@H](C)O4)O3)O2)[C@H](C)C[C@@H]1C (stereo not given in full)
active: NCI-H23 lung 4.65% | HOP-92 NSCLC -14.8% | NCI-H522 lung -54.6% | 786-0 renal 3.62% | K-562 leukemia -33.8% | MALME-3M melanoma -90.7% | MDA-MB-231 breast -39% | RXF 393 renal -32.6% | SF-295 CNS 1.38% | SF-539 CNS -28.1% | UACC-257 melanoma 7.26% | M14 melanoma -86.7%
inactive: NCI-H226 lung 14.1% | NCI-H322M lung 24.2% | HOP-62 NSCLC 39.3% | NCI-H460 lung 10% | A549/ATCC NSCLC 11.9% | COLO 205 colon 17.1% | DU-145 prostate 45.8% | SF-268 CNS 27.4%

CCOc1cc2ncc(C#N)c(Nc3ccc(OCc4cccc(F)c4)c(Cl)c3)c2cc1NC(=O)CC1CCSS1 (stereo not given)
active: NCI-H322M lung 6.49% | NCI-H460 lung -56.6% | A549/ATCC NSCLC -69.7% | DU-145 prostate -24.9% | SF-268 CNS -22.3% | M14 melanoma -68.5%
inactive: NCI-H23 lung 47.4% | NCI-H226 lung 56.1% | HOP-62 NSCLC 14.9% | HOP-92 NSCLC 66.7% | NCI-H522 lung 58.2% | 786-0 renal 88.5% | COLO 205 colon 32.2% | K-562 leukemia 10.5% | MALME-3M melanoma 56.5% | MDA-MB-231 breast 14.5% | RXF 393 renal 50.2% | SF-295 CNS 91.3% | SF-539 CNS 49.9% | UACC-257 melanoma 64.8%
